# Assay results: PubChem BioAssay (NCI)
# About 83,000 compounds went through this panel and 20% of them were active in at least one assay; those are over-represented in the sample as a whole.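 Each cell line was grown in a 96-well plate and treated with one concentration of compound for 48 hours. Values below 10 were considered active.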 A number with no mark means an inactive call. Active and inactive are the calls of the source.
# Tests used:
# Assay in all cases: NCI-60 one-dose screen, 48 h (100 = growth as untreated, 0 = no growth, -100 = all killed)
# Conditions in all cases: 10 µM unless noted
# [1] = tested on: HCT-15 colon
# [2] = tested on: HT29 colon
# [3] = tested on: SNB-75 CNS
# [4] = tested on: SNB-19 CNS
# [5] = tested on: U251 CNS
# [6] = tested on: PC-3 prostate
# [7] = tested on: SK-MEL-5 melanoma
# [8] = tested on: UACC-62 melanoma
# [9] = tested on: LOX IMVI melanoma
# [10] = tested on: SK-MEL-28 melanoma
# [11] = tested on: SK-MEL-2 melanoma
# [12] = tested on: EKVX NSCLC
# [13] = tested on: SN12C renal
# [14] = tested on: UO-31 renal
# [15] = tested on: TK-10 renal
# [16] = tested on: ACHN renal
# [17] = tested on: CAKI-1 renal
# [18] = tested on: A498 renal
# [19] = tested on: CCRF-CEM leukemia
# [20] = tested on: MOLT-4 leukemia
Structure (SMILES),growth [1],growth [2],growth [3],growth [4],growth [5],growth [6],growth [7],growth [8],growth [9],growth [10],growth [11],growth [12],growth [13],growth [14],growth [15],growth [16],growth [17],growth [18],growth [19],growth [20]
C=C1CCC2C3(C)COC(c4ccccc4)OC3CCC2(C)C1C/C=C1/C(=O)OCC1OC(C)=O (stereo not given),79.1%,65.7%,75.3%,95.6%,71.2%,78.5%,60.7%,90.2%,12.3%,118%,95.1%,104%,80.6%,81.6%,56.8%,92.4%,106%,103%,2.16% (active),77.1%
Nc1ccccc1-c1ccn[nH]1,85.2%,106%,61.9%,97.4%,96.7%,79.1%,96.6%,48.4%,68.6%,110%,83.5%,87%,87.9%,50.9%,119%,70.5%,68.4%,103%,97.4%,98.7%
CC1=C([Se]CC(OC(=O)[C@@H](CSSC(C)(C)C)NC(=O)C(C)(C)C)C(=O)NCCCCCC(=O)OCc2ccccc2)C(=O)c2ccccc2C1=O (stereo not given in full),20.4%,-29.5% (active),-92.5% (active),-73.5% (active),-37.5% (active),-20.8% (active),-48.8% (active),-30.6% (active),4.76% (active),-27.3% (active),-24.2% (active),-24.2% (active),2.42% (active),-78.5% (active),-29.3% (active),-10.9% (active),-19.3% (active),-5.18% (active),3% (active),5.23% (active)
COP(=O)(OC)C(c1ccccc1)(c1ccccc1)c1ccccc1,107%,91.4%,108%,99.9%,87.7%,75.2%,89.5%,70.9%,84.2%,109%,101%,101%,97.7%,113%,69%,107%,83%,93%,84.3%,46.5%
CC1CN(C2CCCCC2)C(=O)NC1=O (stereo not given),104%,105%,93.4%,97.4%,110%,94%,105%,87.5%,101%,116%,100%,110%,92.1%,82%,101%,106%,103%,87.9%,106%,85%
O=C(NCCCl)NCCN1c2nc3ccccc3cc2Sc2cc3ccccc3nc21,51.9%,36.2%,-5.93% (active),63.9%,34.8%,25.3%,9.61% (active),47.4%,49.7%,86.4%,40.5%,54.7%,67.3%,-5.97% (active),99.2%,64.8%,248%,80.3%,20.5%,-9.47% (active)
O=C(NC1CCS(=O)(=O)C1)c1ccc(C(=O)c2ccccc2)cc1 (stereo not given),101%,106%,90.9%,97.9%,90.1%,101%,110%,95.6%,95.6%,89.2%,7.36% (active),96.3%,105%,76.5%,137%,98.1%,98.2%,110%,127%,109%
CCOC(=O)c1cc2oc(/C=C/c3cc(=O)c4cc(Cl)ccc4o3)cc2[nH]1,105%,96.6%,73%,92.1%,92.5%,85.2%,68.2%,75.8%,101%,91.4%,82.1%,89.7%,62.4%,81.8%,113%,97.8%,79%,115%,105%,88.9%
Cc1ccccc1NC(=O)NC(CC(N)=O)c1ccc2c(c1)nc(-c1cccc(Oc3ccc(C(C)(C)C)cc3)c1)n2CCCN1CCCCC1C (stereo not given),92.3%,-34.6% (active),62.5%,46.2%,-74.2% (active),29.7%,-73% (active),82.7%,-73% (active),-71.7% (active),51.8%,79.2%,59.1%,88.6%,31.1%,74.4%,92.6%,69.4%,1.56% (active),-10.6% (active)
CC1C(C)N(C(=O)CCl)c2ccccc2N1C(=O)CCl (stereo not given),-83.4% (active),-73.5% (active),-99.4% (active),8.21% (active),-93.4% (active),-36.6% (active),-70.4% (active),-76.8% (active),-81.2% (active),-45.9% (active),-40.9% (active),-60% (active),-26.6% (active),-84.8% (active),-87.4% (active),-91.5% (active),-79.7% (active),-83.5% (active),-34.6% (active),-26.5% (active)
CCOC(=O)c1sc(NC(=O)COc2ccc(/C=C3\CCc4cc(OC)ccc4C3=O)cc2)nc1C,102%,85.8%,105%,96.1%,91.2%,79.5%,96.6%,95.2%,-88.1% (active),118%,62.3%,90.6%,86.2%,14.5%,115%,103%,76.7%,76.6%,-62.6% (active),7.56% (active)
CCOC(=O)OCC(=O)[C@@]1(O)CC[C@H]2[C@@H]3CCC4=CC(=O)CC[C@]4(C)[C@H]3[C@@H](O)C[C@@]21C,105%,103%,119%,96.4%,103%,92%,98.2%,87.6%,89.8%,110%,102%,85.4%,87.2%,76.2%,96.4%,99.3%,90.9%,98.8%,84.6%,93.2%
CC(=O)Nc1ccc(C(=O)COc2ccc(/C=C3\CCc4ccccc4C3=O)cc2)cc1,102%,104%,116%,106%,98.6%,88.8%,98%,99.7%,99.9%,122%,77.8%,99.8%,103%,33.2%,112%,103%,94.8%,66.3%,89.4%,78.8%
COc1cc(/C=C\C(C)=N\Nc2ccccc2)ccc1O,75.4%,108%,98.7%,103%,90.5%,67.2%,95%,69.8%,73.1%,120%,92.5%,94.1%,92.6%,66%,94.5%,97.6%,82.3%,110%,30.7%,70.9%
CS(=O)(=O)N1CCN(Cc2cc3nc(-c4cccc5[nH]ncc45)nc(N4CCOCC4)c3s2)CC1 (tested in a mixture with another compound),14.2%,9.57% (active),-3.36% (active),28%,30.5%,6.61% (active),-0.161% (active),-13.5% (active),18.8%,10.6%,33.4%,16.7%,17%,-12.9% (active),20.5%,12.2%,-1.96% (active),-62.1% (active),20.9%,8.77% (active)
C(=C1c2ccccc2-c2ccccc21)c1ccccn1,42.8%,17%,62.5%,73.6%,50.4%,78.1%,78.3%,52.9%,57.2%,81%,54.2%,70.6%,80.3%,79.6%,91.7%,96.5%,52%,97.8%,85.5%,67.3%

Structure (SMILES),growth [1],growth [2],growth [3],growth [4],growth [5],growth [6],growth [7],growth [8],growth [9],growth [10],growth [11],growth [12],growth [13],growth [14],growth [15],growth [16],growth [17],growth [18],growth [19],growth [20]
C[C@@H]1CN(c2nc3c(cc2F)c(=O)c(C(=O)O)cn3C(C)(C)C)C[C@H](C)N1,106%,95.8%,114%,106%,103%,89.1%,92.4%,90%,90.5%,122%,97.1%,104%,104%,94.2%,102%,99.8%,-7.72% (active),107%,102%,101%
COc1ccc2c(c1)CC[C@@H]1[C@@H]2CC[C@]2(C)[C@@H](O)C(=O)C[C@@H]12,114%,105%,97.2%,102%,102%,95.1%,107%,94.5%,94%,113%,107%,102%,96.1%,85.2%,109%,94.9%,97.4%,95.7%,91.8%,90.8%
CSc1nc(N)c2c(n1)N(C)C=NS2(=O)=O,103%,124%,93.3%,107%,103%,94.7%,104%,97.4%,98.3%,122%,123%,113%,99.3%,87.1%,109%,99%,98.2%,,94.4%,
O=C1c2cccc(NCCN=Cc3ccccc3O)c2C(=O)c2c(NCCN=Cc3ccccc3O)cccc21,38.7%,-4.87% (active),29.3%,14.3%,7.41% (active),10.2%,52.7%,81.5%,-3.1% (active),50.2%,46.5%,39.8%,44.5%,-4.5% (active),22.5%,15.4%,27.6%,50.7%,,15%
O=C(c1ccc(N2CCOCC2)cc1[N+](=O)[O-])N1CCOCC1,96.2%,90.5%,31.8%,96.9%,105%,93.6%,136%,97%,98.3%,96.9%,17.9%,18.9%,145%,99.4%,116%,100%,20.1%,104%,104%,116%
O=C(Nc1nc2ccc(OC(F)(F)F)cc2s1)c1ccc(F)cc1,12%,15.7%,73.7%,12.3%,6.58% (active),12.4%,-7.36% (active),7.77% (active),11.3%,33.5%,-22.6% (active),15.6%,13.3%,-4.24% (active),21.8%,7.56% (active),6.43% (active),16.4%,32.1%,13.8%
O=C(O)CNC(=O)C1(N2C(=O)c3ccccc3C2=O)CCCC1,106%,105%,88.2%,99%,107%,104%,100%,94.5%,97.2%,104%,101%,104%,99%,94.1%,99.6%,108%,98.5%,100%,88.8%,101%
O=C(/C=C(\Nc1ccccc1)c1ccccc1)c1cn(-c2ccc([N+](=O)[O-])cc2)nn1,84.7%,96.9%,91.8%,97.6%,87.5%,80.1%,97.1%,84.9%,88.5%,83.7%,5.29% (active),100%,104%,69%,118%,94.6%,108%,96.2%,71.4%,64.3%
O=C(O)CCNS(=O)(=O)c1ccc(-c2ccccc2)cc1,99.2%,110%,90.6%,102%,94.5%,89.6%,97.9%,96.7%,92.1%,94.3%,0.624% (active),91.6%,95%,92.8%,136%,97.9%,104%,115%,111%,118%
Cc1cc2ccccn2c1C(=O)c1ccc(C(=O)c2ccccc2)cc1,85.5%,82%,93.5%,86.1%,86.2%,85.2%,98.4%,75.1%,92.1%,89.7%,15%,91.8%,94.5%,62.5%,98.7%,93%,106%,90.5%,86.6%,78.4%
C(=C1c2ccccc2-c2ccccc21)c1ccncc1,26.9%,8.42% (active),-5.86% (active),45.1%,27.8%,58.6%,46.6%,30.8%,39.5%,68.8%,42.9%,59.5%,51.2%,49.5%,64.6%,71.5%,29.6%,62%,59.3%,39.5%
CCOC1Oc2ccccc2C(=O)/C1=N/c1nccs1 (stereo not given),80%,105%,75.1%,91.7%,82%,67.8%,101%,78.7%,85.2%,99.9%,73.9%,89.3%,76.4%,89.4%,98.8%,84.9%,77.3%,115%,82.4%,79.8%
O=C1OC2(c3ccccc31)c1ccccc1-c1ccccc12,71.4%,74.6%,61.2%,83%,63.6%,74.4%,78.9%,57.4%,77.6%,74.5%,65%,87.9%,90.4%,65.7%,82.7%,101%,62.3%,69.8%,72.4%,82.9%
C=C1CCC2C(C)(COC(=O)CC)C(OC(=O)CC)CCC2(C)C1C/C=C1/C(=O)OCC1OC(=O)CC (stereo not given),0.0652% (active),-73.2% (active),-3.12% (active),62%,-72.3% (active),27.7%,16.8%,0.659% (active),-99.1% (active),-36.1% (active),19.1%,85.1%,0.261% (active),-72.2% (active),1.32% (active),-90.7% (active),19.2%,81.4%,,-11% (active)
Cc1nn(-c2ccccc2)cc1/C=C1\SC(N2CCCCC2)=NC1=O,22%,55.4%,102%,82.5%,79.4%,71%,68.8%,78.4%,68.1%,108%,94%,94.2%,93%,65.1%,78.5%,74.7%,39.8%,71.3%,,58.6%
